Test [1] has as its system Wnt5a (protein binding on small-molecule microarray). The test can be described thus: Wnt5a binders on small-molecule microarray, primary screen, biophysical, 635/667 nm fluorescence (AID 1142).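 Also: fluorescence read at 667 nm with signal to noise per printed feature.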 The settings on record: 635 nm fluorescence, higher = more signal.
Test [2] is described as follows: cell viability in Huh7 cells, primary screen, cytotoxicity control for HCV replication inhibitor project, CellTiter-Glo luminescence, basal, 48 h (AID 1143).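 Also: Huh7 hepatoma cells carrying a hepatitis C replication reporter with no stimulus; test concentration not given here.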 The settings on record: Huh7 HCV replicon, higher = more signal, called active from +8 up or from −8 down. (In general: Cellular ATP, detected with luciferase, serves as a proxy for viable cell number.)
Test [3] can be described thus: P. aeruginosa biofilm formation inhibitors, primary screen, PAO1 strain, BacTiter-Glo luminescence, LB-PBS (AID 1144). The settings on record: 12 h, higher = more signal.
Test [4] is described as follows: CREB reporter modulators without forskolin, primary screen, cell-based, PC12, CRE-LacZ reporter, unstimulated (AID 1145). The settings on record: no forskolin, luminescence, 4.5 h, higher = more signal, called active from +8 up or from −8 down.
Test [5] is described as follows: CREB reporter modulators under forskolin, primary screen, cell-based, PC12, CRE-LacZ reporter, forskolin-stimulated (AID 1146).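 Also: PC12 cells with 6xCRE LacZ reporter stimulated by forskolin 10 µM; beta-galactosidase reporter signal reflecting CREB driven transcription.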 The settings on record: luminescence, 4.5 h, higher = more signal, called active from +8 up or from −8 down.
Test [6] concerns the target Streptavidin (Streptomyces avidinii) (UniProt P22629). The test can be described thus: streptavidin binders on small-molecule microarray, primary screen, artefact control for SMM compound annotation, biophysical, 635/667 nm fluorescence (AID 1147).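 Also: signal reflects streptavidin binding to arrayed compounds as a control protein.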 The settings on record: streptavidin binding, higher = more signal.
Test [7] can be described thus: small-molecule binders of probe aInhba, primary screen, biochemical, small-molecule microarray, 635/667 nm fluorescence (AID 1148).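 Also: score merges 667nm spot fluorescence with signal-to-noise for antibody binding to printed compounds.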 The settings on record: higher = more signal.
The target of test [8] is Torsin-1A (Homo sapiens) (UniProt O14656). The test can be described thus: torsin A binders from cell lysate, primary screen, small-molecule microarray, wild-type, 635/667 nm (AID 1149). The settings on record: COS7 hTOR1A-WT lysate, 635 nm fluorescence, higher = more signal.
Test [9] has the same target. The test can be described thus: small-molecule binders of mutant TOR1A in lysate, primary screen, cell lysate, small-molecule microarray, COS7 lysate, 635/667 nm fluorescence (AID 1150).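 Also: score pools 667 nm emission and signal to noise measuring lysate protein binding.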 The settings on record: COS7 hTOR1A mutant lysate, 635 nm fluorescence, higher = more signal.
Test [10] has as its system Sonic hedgehog protein (Shh). The test can be described thus: small-molecule binders of Shh protein, primary screen, biochemical, small-molecule microarray, 635/667 nm fluorescence (AID 1151).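 Also: Shh protein binding to compounds spotted on small-molecule microarray slides; score combines spot fluorescence intensity with signal-to-noise across triplicate slides.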 The settings on record: small-molecule microarray binding, 635 nm fluorescence; higher = more signal.
The nature of test [11]: E. coli DRC41 culture turbidity changes, primary screen, E. coli filamentation inducer project, strain DRC41, OD650, 48 h (AID 1152).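 Also: E. coli MC1000 strain DRC41 lacking acrAB efflux pump and sulA.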 The settings on record: E. coli DRC41 (acrAB sulA), higher = more signal, called active from +8 up or from −8 down.
Test [12] in a line: small-molecule binders of probe aLefty1, primary screen, biochemical, small-molecule microarray, 635/667 nm fluorescence (AID 1153).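 Also: score merges spot fluorescence with signal-to-noise ratio from the scanned slide images.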 The settings on record: higher = more signal.
A short description of test [13]: PSAC antagonists in infected red cells, primary screen, cell-based, P. falciparum Indochina, OD700, 1 h (AID 1154). The settings on record: P. falciparum Indochina infected RBC osmotic lysis, higher = more signal, called active from +8 up or from −8 down.
The nature of test [14]: PSAC antagonists in infected red cells, primary screen, cell-based, P. falciparum Indochina, OD700, 2 h (AID 1155).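 Also: lysis reports solute entry through the parasite surface anion channel PSAC; channel blockers reduce lysis of infected cells.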 The settings on record: P. falciparum Indochina infected erythrocytes, osmotic lysis OD700; higher = more signal, called active from +8 up or from −8 down.
Test [15] in a line: osmotic lysis modulators in infected erythrocytes, primary screen, PSAC antagonist project, cell-based, P. falciparum Indochina, OD700, 3 h (AID 1156). The settings on record: higher = more signal, called active from +8 up or from −8 down.
Test [16] is described as follows: PSAC antagonists in infected red cells, primary screen, cell-based, P. falciparum Indochina, OD700, 18 h (AID 1157). The settings on record: P. falciparum Indochina infected erythrocytes, osmotic lysis OD700, 18 h; higher = more signal, called active from +8 up or from −8 down.
The nature of test [17]: modulators of S6 phosphorylation in cells, primary screen, cell-based, A549, cytoblot, luminescence, serum-stimulated (AID 1158).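 Also: serum-stimulated A549 lung adenocarcinoma cells; signal is phosphorylated S6 detected by cytoblot immunostaining with HRP secondary.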 The settings on record: A549 phospho-S6 cytoblot, 5 h, higher = more signal.
In test [18] the target is NADPH oxidase 2 (Homo sapiens) (UniProt P04839). The test can be described thus: NOX2-dependent H2O2 signal modulators, primary screen, NOX inhibitor project, cell-based, HEK293-NOX2, PMA-stimulated, Amplex Red fluorescence (AID 1159). Also: test concentration not given here. The settings on record: 45 min, higher = more signal, called active from +8 up or from −8 down.
Test [19] has as its target NADPH oxidase 4 (Homo sapiens) (UniProt Q9NPH5). The test can be described thus: NOX4-dependent H2O2 signal modulators, primary screen, NOX inhibitor project, cell-based, HEK293-NOX4, tetracycline-induced, Amplex Red fluorescence (AID 1160). The settings on record: 45 min, higher = more signal, called active from +8 up or from −8 down.
The target in test [20] is NADPH oxidase 5 (Homo sapiens) (UniProt Q96PH1). The test can be described thus: NOX5-dependent H2O2 signal modulators, primary screen, NOX inhibitor project, cell-based, HEK293-NOX5, Amplex Red fluorescence (AID 1161). The settings on record: HEK293-NOX5, ionomycin, 45 min, higher = more signal.

The values that follow come from PubChem BioAssay.

The source made the active and inactive calls. Unless noted, no rule for the calls is given here.

Chain of Torsin-1A (Homo sapiens) (O14656 whole entry, looked up): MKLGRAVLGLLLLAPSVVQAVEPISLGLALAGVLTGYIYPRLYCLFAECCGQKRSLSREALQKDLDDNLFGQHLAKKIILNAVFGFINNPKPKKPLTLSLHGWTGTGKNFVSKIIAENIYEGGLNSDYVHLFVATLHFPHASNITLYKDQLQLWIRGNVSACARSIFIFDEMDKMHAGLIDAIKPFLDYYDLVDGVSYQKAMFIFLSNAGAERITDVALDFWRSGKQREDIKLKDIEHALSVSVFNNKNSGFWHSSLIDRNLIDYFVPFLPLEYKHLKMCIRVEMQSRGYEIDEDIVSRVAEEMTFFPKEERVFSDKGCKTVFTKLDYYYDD
Chain of NADPH oxidase 4 (Homo sapiens) (Q9NPH5 whole entry, looked up): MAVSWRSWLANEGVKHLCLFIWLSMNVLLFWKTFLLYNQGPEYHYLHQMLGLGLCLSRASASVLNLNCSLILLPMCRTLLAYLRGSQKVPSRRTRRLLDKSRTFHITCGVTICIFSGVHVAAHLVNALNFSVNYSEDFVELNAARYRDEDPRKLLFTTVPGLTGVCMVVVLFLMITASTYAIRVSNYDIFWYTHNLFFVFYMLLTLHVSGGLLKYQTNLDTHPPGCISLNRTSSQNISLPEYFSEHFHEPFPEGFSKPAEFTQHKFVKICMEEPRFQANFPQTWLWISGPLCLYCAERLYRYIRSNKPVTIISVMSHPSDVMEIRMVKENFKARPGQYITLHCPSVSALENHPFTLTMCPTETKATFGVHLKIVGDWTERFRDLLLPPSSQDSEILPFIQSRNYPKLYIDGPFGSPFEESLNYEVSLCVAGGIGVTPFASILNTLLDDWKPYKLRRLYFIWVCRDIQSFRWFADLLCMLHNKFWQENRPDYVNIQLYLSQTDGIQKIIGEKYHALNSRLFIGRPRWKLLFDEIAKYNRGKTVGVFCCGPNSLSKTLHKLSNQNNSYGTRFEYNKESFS
Chain of NADPH oxidase 5 (Homo sapiens) (Q96PH1 whole entry, looked up): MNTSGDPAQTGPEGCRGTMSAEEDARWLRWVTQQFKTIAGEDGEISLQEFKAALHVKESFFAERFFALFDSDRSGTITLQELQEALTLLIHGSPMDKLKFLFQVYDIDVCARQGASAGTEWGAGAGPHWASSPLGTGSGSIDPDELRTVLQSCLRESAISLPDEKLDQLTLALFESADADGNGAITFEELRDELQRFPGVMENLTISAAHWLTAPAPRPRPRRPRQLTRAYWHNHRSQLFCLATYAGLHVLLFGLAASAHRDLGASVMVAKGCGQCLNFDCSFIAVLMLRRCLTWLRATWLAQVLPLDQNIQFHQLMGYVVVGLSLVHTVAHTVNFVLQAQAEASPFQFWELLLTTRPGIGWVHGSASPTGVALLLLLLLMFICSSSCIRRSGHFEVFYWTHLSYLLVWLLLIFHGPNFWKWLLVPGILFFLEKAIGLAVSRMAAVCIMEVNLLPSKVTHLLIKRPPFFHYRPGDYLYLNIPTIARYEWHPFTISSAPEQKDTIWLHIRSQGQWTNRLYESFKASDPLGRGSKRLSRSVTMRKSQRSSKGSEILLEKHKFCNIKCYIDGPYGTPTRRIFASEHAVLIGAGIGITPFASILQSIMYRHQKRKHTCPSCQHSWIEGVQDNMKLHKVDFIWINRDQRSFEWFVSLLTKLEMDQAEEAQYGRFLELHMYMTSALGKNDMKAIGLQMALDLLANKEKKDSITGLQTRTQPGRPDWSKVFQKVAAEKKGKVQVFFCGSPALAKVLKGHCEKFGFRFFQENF
Chain of Streptavidin (Streptomyces avidinii) (P22629 whole entry, looked up): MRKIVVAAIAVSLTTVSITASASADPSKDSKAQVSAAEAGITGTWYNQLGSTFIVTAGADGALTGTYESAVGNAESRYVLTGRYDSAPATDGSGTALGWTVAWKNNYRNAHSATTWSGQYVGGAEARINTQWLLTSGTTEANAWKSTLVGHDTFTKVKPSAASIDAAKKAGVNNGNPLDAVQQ
Chain of NADPH oxidase 2 (Homo sapiens) (P04839 whole entry, looked up): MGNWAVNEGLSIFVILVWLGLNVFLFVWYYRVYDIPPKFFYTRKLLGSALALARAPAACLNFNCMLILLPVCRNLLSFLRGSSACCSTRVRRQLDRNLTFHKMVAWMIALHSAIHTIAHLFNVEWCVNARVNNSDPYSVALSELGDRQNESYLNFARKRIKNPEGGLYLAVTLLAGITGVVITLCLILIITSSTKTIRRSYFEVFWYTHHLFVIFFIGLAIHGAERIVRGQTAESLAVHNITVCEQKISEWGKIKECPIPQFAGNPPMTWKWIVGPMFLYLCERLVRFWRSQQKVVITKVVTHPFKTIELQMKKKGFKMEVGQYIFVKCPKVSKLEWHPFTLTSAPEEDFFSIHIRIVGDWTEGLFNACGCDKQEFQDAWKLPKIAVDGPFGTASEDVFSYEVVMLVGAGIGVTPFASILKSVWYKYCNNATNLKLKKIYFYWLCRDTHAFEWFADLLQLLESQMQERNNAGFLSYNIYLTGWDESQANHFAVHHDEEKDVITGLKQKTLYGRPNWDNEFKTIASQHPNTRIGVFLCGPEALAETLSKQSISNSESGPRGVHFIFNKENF

For the compound `O=C1C[C@]2(c3ccc([N+](=O)[O-])cc3)C(=O)N(C3CC3)c3cc(CO)ccc3[C@H]2N1CC12CC3CC(CC(C3)C1)C2`, the composite z-score is -0.178 in test [1]; -0.368 in test [6]; -0.0403 in [7]; -1.26 with Torsin-1A (Homo sapiens) [8]; 0.228 in the test with Torsin-1A (Homo sapiens) [9]; -0.7 in test [10]. This compound also had a composite z-score in test [12] of 0.599. The z-score in test [2] was -2.19 (inactive); in test [3], 0.332 (inactive); in test [4], -0.179 (inactive); in test [5], 1.23 (inactive); in test [11], -0.829 (inactive); in test [13], 0.617 (inactive). Besides, the z-score was -0.0621 (inactive) in test [14]; 0.474 (inactive) in test [15]; 0.255 (inactive) in [16]; 0.204 in test [17]; 1.36 (inactive) in test [18]; -1.64 (inactive) in test [19]. Also, the z-score in [20] was 0.0712.

As for `O=C1C2C=CC(C(O)c3ccco3)N(Nc3ccccc3F)C2C(=O)N1c1ccccc1` (stereo not given), the composite z-score in test [1] was 0.0072; in [6] it was 0.99; in [7], 0.0275; with Torsin-1A (Homo sapiens) [8] it was -0.615; with Torsin-1A (Homo sapiens) [9] it was -0.0102; in [10] it was 0.155. This compound showed a composite z-score in [12] of 0.361. Besides, the z-score in test [2] was 0.761 (inactive); in test [3], -0.853 (inactive); in test [4] it was -0.136 (inactive); in test [5], 0.942 (inactive); in test [11], -1.72 (inactive); in test [13], 0.188 (inactive). For the same compound, the z-score in test [14] is 1.05 (inactive); in test [15] it was -0.197 (inactive); in test [16], 0.975 (inactive); in test [17] it was -0.754; in test [18], -0.73 (inactive); in [19] it was 0.251 (inactive). Also, the z-score in [20] was -1.64.

As to `COc1ccc([C@H]2OC[C@@H]3C[C@H](Cc4ccccc4)C(=O)N32)cc1`, the composite z-score in test [1] is 0.204; in [6], -0.371; in test [7], -0.0962; with Torsin-1A (Homo sapiens) [8], 0.48; with Torsin-1A (Homo sapiens) [9], 0.0464; in test [10], 0.532. The composite z-score in test [12] is 0.015. Besides, the z-score is -3.52 (inactive) in test [2]; 0.305 (inactive) in test [3]; 1.99 (inactive) in test [4]; 0.213 (inactive) in [5]; -0.446 (inactive) in test [11]; 1.96 (inactive) in [13]. The z-score in [14] was 0.92 (inactive); in [15], -0.356 (inactive); in [16], 0.284 (inactive); in test [17], -0.133; in test [18], 0.829 (inactive); in [19], 0.284 (inactive). This compound also had a z-score in test [20] of 0.695.

Take `COc1ccc([Si](C)(C)[C@@H]2[C@@H](CCO)O[C@]3(C(=O)N(Cc4ccccc4)c4ccc(N5CCOC5=O)cc43)[C@H]2C)cc1`: the composite z-score was 0.0035 in [1]; 0.242 in test [6]; -0.016 in [7]; 0.151 with Torsin-1A (Homo sapiens) [8]; 0.817 with Torsin-1A (Homo sapiens) [9]; 1.39 in test [10]. This compound displayed a composite z-score in [12] of 0.042. The z-score in test [2] is -5.88 (inactive); in test [3], -1.37 (inactive); in [4] it was 3.23 (inactive); in [5], -0.205 (inactive); in [11], 0.519 (inactive); in test [13] it was 3.02 (inactive). In addition, the z-score in [14] was -0.0856 (inactive); in test [15], 0.796 (inactive); in test [16] it was -1.09 (inactive); in [17], 2.12; in test [18], -0.245 (inactive); in test [19], 0.699 (inactive). The z-score in [20] was -1.07.

With `COc1ccc(CCNC(=O)[C@@]2(c3ccc([N+](=O)[O-])cc3)CC(=O)N(C3CCCCC3)[C@@H]2c2ccc(CO)cc2)cc1`, the composite z-score stood at 0.199 in [1]; 0.0841 in [6]; 0.249 in test [7]; 0.358 in the test with Torsin-1A (Homo sapiens) [8]; 0.56 in the test with Torsin-1A (Homo sapiens) [9]; 0.137 in test [10]. In [12], this compound had a composite z-score of 0.213. For the same compound, the z-score in [2] was -1.48 (inactive); in [3], 0.733 (inactive); in test [4], -0.125 (inactive); in [5], -1.11 (inactive); in test [11] it was 1.31 (inactive); in [13] it was 0.965 (inactive). Further, the z-score is -0.0966 (inactive) in test [14]; 1.03 (inactive) in [15]; -0.383 (inactive) in [16]; -0.112 in test [17]; -1.05 (inactive) in test [18]; 0.479 (inactive) in test [19]. In addition, in [20], the z-score came out at 0.0392.
